From PubChem BioAssay
Chronic BCR inh: inhibitors of chronic active B-cell receptor signaling. ABC-DLBCL IkBa-CBG/CBR reporter, luminescence ratio, 4 h. 0.05% of 340,000 active. Potency, µM (highest dose often 46.1 µM), inactives show at the highest dose activity change, negative = inhibition, usual class: inhibitors; active = well fitted inhibition curve with a large enough effect in the signal ratio, with a control signal flat, not every such curve was filed as active; inconclusive = small, poorly fitted or top-dose-only effect, or effect the other way, or a change in a side signal; the % refers to the signal ratio;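 also: potency is read from the fitted curve at half-maximal effect; plate controls were basal doxycycline-induced cells for no effect and cells given 10 µM MG132 for full effect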
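Doxycycline induced both beetle luciferases in TMD8 lymphoma cells; IKK-driven degradation limits the IkappaBalpha-fused green signal, while red luminescence normalises for cell number and nonspecific effects. Compounds tested up to 46 uM, 4 hrs.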
MCF10A rereplic: inducers of DNA re-replication in MCF 10A breast cells. MCF 10A DNA re-replication, Hoechst nuclear intensity, 48 h. Potency, µM (top dose mostly 46.1 µM), inactives show at the highest dose activity, positive = re-replication, usual class: activators. 2.9% of 350,000 active; also: potency is read from the fitted curve at half-maximal effect; % of control where 0% means no effect; nearly all actives have a fitted effect of over 50% in size
IL1B secr inh: inflammasome signaling inhibition, IL-1 beta readout. 4.7% of 360,000 active. THP-1 LPS/ATP IL-1B secretion, AlphaLISA, 16 h; stronger effect = lower value. AID 743279. activity change, % at 57.5 µM; in the data active = activity change below about -50%; inconclusive = mostly about -30% to -49%; also: % is scaled to controls: 0 for no effect and ±100 for the full control effect
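Secreted IL-1B measured by AlphaLISA bead assay after 16 h compound exposure of THP-1 cells; compounds (final up to 57.5 uM) added 1 h before LPS (250 ng/mL) and ATP (1.25 mM) stimulation; lower signal means less secretion.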
DT40 TDP1 CPT: growth inhibition of DT40 Tdp1-/-;hTDP1 cells with camptothecin (screen for TDP1 inhibitors); chicken DT40 Tdp1-/-;hTDP1 cells + 20 nM CPT, ATP luminescence, 48 h; Potency, µM (highest dose often 46.2 µM), without a hit: at the top dose activity change, negative = growth inhibition, usual class: inhibitors; 12% of 420,000 active; AID 686979; also: potency is read from the fitted curve at half-maximal effect; % is scaled to controls: 0 for no effect and ±100 for the full control effect; nearly all actives have a fitted effect of over 55% in size
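Chicken DT40 Tdp1-/- cells stably complemented with human TDP1 were seeded at 400 cells/well in medium containing 20 nM camptothecin, exposed to pin-transferred compounds, and grown at 37 °C for at least 48 hr. Viability was read as ATP luminescence.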
SW480 rerep: DNA re-replication induction in SW480 cells; 1.8% of 340,000 active; AID 624297; SW480 DNA re-replication, Hoechst DNA content imaging, 48 h; Potency, µM (doses to about 46.1 µM), for the others: at the top dose re-replication activation, most hits filed as activators; also: potency is read from the fitted curve at half-maximal effect; % of control where 0% means no effect; nearly all actives have a fitted effect of over 55% in size
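DNA re-replication was detected as more nuclei of elevated Hoechst intensity after 48 hr exposure to compound (23 nL pinned per well of 250 cells).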
DT40 TDP1 no CPT: qHTS for Inhibitors of human tyrosyl-DNA phosphodiesterase 1 (TDP1): qHTS in cells in absence of CPT; 15% of 420,000 active; DT40 Tdp1-/- hTDP1 cells, no CPT, ATP luminescence, 48 h; Potency, µM (series often up to 46.2 µM), without a hit: top-dose activity change, negative = growth inhibition, most hits filed as inhibitors; also: potency is read from the fitted curve at half-maximal effect; % is scaled to controls: 0 for no effect and ±100 for the full control effect; nearly all actives have a fitted effect of over 55% in size
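Chicken DT40 Tdp1-/- cells complemented with human TDP1, screened without camptothecin (DMSO vehicle only), 400 cells/well. Compounds pin-transferred, cells incubated at 37 °C for at least 48 hr. Growth read as ATP-dependent luminescence (CellTiter-Glo, 30 min at RT).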
Starred values were filed as active, the others as inactive; ! = a repeat was not active; [ ] = remark or other dose. Sampled rows, rich in hits. Any-hit rate of the full collection: about 19%. Unless noted, calls follow the shape of the dose curve; as a rule, active = well fitted curve in the direction sought with a large enough effect; inconclusive = small, poorly fitted or top-dose-only effect, or another doubt; inactive = no such curve, though single readings can be large; an effect the other way counts as inactive or inconclusive.

Cc1ccc(CSCc2ccc(C(=O)NC3CC3)o2)cc1 was read as Chronic BCR inh -5%, MCF10A rereplic 12%, IL1B secr inh 12, DT40 TDP1 CPT inconclusive, SW480 rerep 3% and DT40 TDP1 no CPT 23µM*.
For Oc1ccc2ccccc2c1CNc1cnc2ccccc2c1 the results were Chronic BCR inh inconclusive, MCF10A rereplic -7%, IL1B secr inh -4, DT40 TDP1 CPT -18%, SW480 rerep -2% and DT40 TDP1 no CPT -28%.
Cc1ccccc1N=C1NC(=O)/C(=C/c2cccn2-c2cccc(C(=O)O)c2)S1 was read as Chronic BCR inh 2%, MCF10A rereplic inconclusive, IL1B secr inh 52, DT40 TDP1 CPT 8%, SW480 rerep -5% and DT40 TDP1 no CPT 3%.
For COc1ccc(CCN(C)C(=O)c2cnn(-c3nccc(-c4ccc(C)o4)n3)c2C)cc1OC the results were DT40 TDP1 CPT 5%[9.04 µM] and DT40 TDP1 no CPT -46%.
`Cc1ccccc1NC(=O)C1C2CCCC1C2c1ccccc1` (stereo not drawn) gave Chronic BCR inh -1%, MCF10A rereplic 18%, IL1B secr inh 5, DT40 TDP1 CPT 18µM*, SW480 rerep 3% and DT40 TDP1 no CPT inconclusive.
`O=c1[nH]cnc2c1ncn2C1OCC(O)C(O)C1O` (stereo not drawn) gave MCF10A rereplic -10%, IL1B secr inh 7, DT40 TDP1 CPT -9%, SW480 rerep -13% and DT40 TDP1 no CPT -11%.
Cc1ccc(CNC(=O)C2(NC(=O)Nc3ccc(C)cc3)CCCCC2)cc1 was read as Chronic BCR inh 1%, MCF10A rereplic -3%, IL1B secr inh -10, DT40 TDP1 CPT inconclusive, SW480 rerep 16µM* and DT40 TDP1 no CPT inconclusive.
Screening CCC[C@@H]1C=C(C(=O)OCC)[C@H](c2ccccc2)N1S(=O)(=O)c1ccc(C)cc1 returned IL1B secr inh 4, DT40 TDP1 CPT 5.2µM* and DT40 TDP1 no CPT 5.2µM*.
For O=C(NCc1cccnc1)c1cc(C2CCCCN2C(=O)OCc2ccccc2)on1 (stereo not drawn) the results were IL1B secr inh 0, DT40 TDP1 CPT inconclusive and DT40 TDP1 no CPT inconclusive.
`COC(=O)c1nc(N2CCN(S(=O)(=O)c3ccc(C)cc3)CC2)c2ccccc2n1` gave DT40 TDP1 CPT inconclusive and DT40 TDP1 no CPT 18µM*.
`COc1ccc(S(=O)(=O)N(C)CC(=O)N2CCN(c3ccccc3)CC2)cc1` gave Chronic BCR inh 1%, MCF10A rereplic 19%, IL1B secr inh -15, DT40 TDP1 CPT -7%, SW480 rerep -5% and DT40 TDP1 no CPT -23%.
Screening CC(C)c1ccc(NC(=O)C2(C)Cc3c(-c4ccc(N(C)C)cc4)ccnc3O2)cc1 (stereo not drawn) returned IL1B secr inh -19, DT40 TDP1 CPT inconclusive and DT40 TDP1 no CPT 16µM*.
For Cc1ccc(OCC(=O)NNC(=O)C2CCC2)cc1C the results were Chronic BCR inh 2%, MCF10A rereplic 3.3µM*, IL1B secr inh -16, DT40 TDP1 CPT -17%, SW480 rerep -2% and DT40 TDP1 no CPT 9%.
COc1ccc(NC(=O)c2ccco2)cc1NC(=O)c1cccc(F)c1 was read as Chronic BCR inh 1%, MCF10A rereplic 2%, IL1B secr inh -6, DT40 TDP1 CPT -23%, SW480 rerep -17% and DT40 TDP1 no CPT inconclusive.
Screening O=C1c2ccc(Cl)cc2S(=O)(=O)c2cccc(C(=O)N3CCN(c4ncc(Br)cn4)CC3)c21 returned Chronic BCR inh 6%, MCF10A rereplic 7%, IL1B secr inh inconclusive, DT40 TDP1 CPT inconclusive, SW480 rerep 0% and DT40 TDP1 no CPT 21µM*.
Screening O=C(Nc1ccccc1C(=O)OCc1cc(=O)n2c3c(sc2n1)CCCC3)c1ccccc1 returned DT40 TDP1 CPT 21µM* and DT40 TDP1 no CPT inconclusive.
`CC(C)(C)C(=O)N1CCN(C(=O)c2ccco2)CC1` gave Chronic BCR inh -3%, MCF10A rereplic 2%, IL1B secr inh -11, DT40 TDP1 CPT -11%, SW480 rerep inconclusive and DT40 TDP1 no CPT -8%.
Screening CC(C)CN1CC2(CCN(S(=O)(=O)c3ccccc3)CC2)C1 returned DT40 TDP1 CPT 1% and DT40 TDP1 no CPT -3%.
Screening COc1ccccc1CNC(=O)C1CCN(S(=O)(=O)c2ccc3[nH]c(=O)ccc3c2)CC1 returned DT40 TDP1 CPT -8% and DT40 TDP1 no CPT -17%.
COc1cc(C(O)c2nc(-c3csc4ccccc34)cs2)ccc1F (stereo not drawn) was read as IL1B secr inh -10, DT40 TDP1 CPT inconclusive and DT40 TDP1 no CPT 18µM*.
Screening COC(=O)c1ccc2c(=O)n(CCCCCC(=O)NCCc3ccc(Cl)cc3)c(=O)[nH]c2c1 returned Chronic BCR inh inconclusive, DT40 TDP1 CPT -28% and DT40 TDP1 no CPT inconclusive.
`C=CC[C@]12C=C(OC)C(=O)C=C1O[C@@H](c1ccc3c(c1)OCO3)[C@H]2C` gave MCF10A rereplic 29%, IL1B secr inh -6, DT40 TDP1 CPT 1%, SW480 rerep 2% and DT40 TDP1 no CPT -17%.
CCN(CC)CCCCCCCCOC(=O)c1cc(OC)c(OC)c(OC)c1 was read as Chronic BCR inh -10%, MCF10A rereplic -26%, IL1B secr inh -14, DT40 TDP1 CPT inconclusive, SW480 rerep -4% and DT40 TDP1 no CPT 22µM*!.
`Cc1nc(SCc2nc3ccc(C(=O)c4ccccc4)cc3[nH]2)c2oc3ccccc3c2n1` gave Chronic BCR inh -4%, MCF10A rereplic inconclusive and SW480 rerep 5%.
`COc1cc(OC)cc(C(=O)OCC(=O)NC2CCCCCCC2)c1` gave IL1B secr inh 18, DT40 TDP1 CPT -26% and DT40 TDP1 no CPT inconclusive.
